# ELG1 repair inh – inhibitors of ELG1-dependent DNA repair in HEK293T cells; HEK293T ELG1-luciferase reporter, luminescence, 16 h; DNA damage induced by 5-fluorouridine; Potency, µM (top dose mostly 46.1 µM), for the others: at the top dose activity change, negative = inhibition, hits mostly inhibitors; 330,000 compounds, 2.3% hits; note: potency is the fitted concentration of half-maximal effect; nearly all actives have a fitted effect of over 55% in size
#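 Luminescence from the luciferase reporter, measured 30 min after ONE-Glo reagent at room temperature, was the read-out. Beforehand, 2,000 cells per well were exposed for 16 hr at 37 °C to 5-fluorouridine together with compound or vehicle.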
# DT40 TDP1 no CPT – qHTS for Inhibitors of human tyrosyl-DNA phosphodiesterase 1 (TDP1): qHTS in cells in absence of CPT; DT40 Tdp1-/- hTDP1 cells, no CPT, ATP luminescence, 48 h; Potency, µM (top dose mostly 46.2 µM), inactives show at the top dose activity change, negative = growth inhibition, actives largely listed as inhibitors; 420,000 compounds, 15% hits; note: potency is the fitted concentration of half-maximal effect; nearly all actives have a fitted effect of over 55% in size
#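 Growth of hTDP1-complemented DT40 Tdp1-knockout cells is measured by ATP luminescence after at least 48 hr compound exposure at 37 °C, with DMSO substituting for the 20 nM CPT used in the parallel screen.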
# TDP1 inh – TDP1 (human) enzyme inhibition. recombinant TDP1, AlphaScreen DNA substrate cleavage. 350,000 compounds, 0.28% hits. Potency, µM (highest dose often 130 µM), for inactives: at the top dose activity change, negative = inhibition, usual class: inhibitors. Q9NUW8; note: potency is the fitted concentration of half-maximal effect; nearly all actives have a fitted effect of over 40% in size
# Target sequence (Q9NUW8 whole entry, looked up): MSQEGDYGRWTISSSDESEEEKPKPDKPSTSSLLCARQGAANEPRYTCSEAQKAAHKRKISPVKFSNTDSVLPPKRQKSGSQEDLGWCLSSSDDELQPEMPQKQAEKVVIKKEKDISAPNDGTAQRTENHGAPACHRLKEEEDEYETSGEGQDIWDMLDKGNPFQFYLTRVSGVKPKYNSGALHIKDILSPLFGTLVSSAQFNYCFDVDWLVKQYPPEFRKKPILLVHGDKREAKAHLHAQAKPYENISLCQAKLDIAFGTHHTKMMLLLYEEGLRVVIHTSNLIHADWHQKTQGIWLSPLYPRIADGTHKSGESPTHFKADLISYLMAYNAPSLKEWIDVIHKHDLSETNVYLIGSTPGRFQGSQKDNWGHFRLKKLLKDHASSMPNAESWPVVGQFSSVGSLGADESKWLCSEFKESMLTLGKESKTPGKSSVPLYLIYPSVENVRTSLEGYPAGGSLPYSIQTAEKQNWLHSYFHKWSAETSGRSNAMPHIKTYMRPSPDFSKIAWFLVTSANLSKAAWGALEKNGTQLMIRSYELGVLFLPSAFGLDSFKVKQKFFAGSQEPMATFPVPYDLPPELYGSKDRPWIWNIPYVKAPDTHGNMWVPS
#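 E. coli-derived human Tdp1, 1 nM final. Cpd preinc 15 min RT; substrate 15 nM final, 5 min RT; AS bead mix 10 ug/ml final, 10 min RT. Signal loss = tyrosine-FITC cleavage. No-enzyme wells = max signal.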
# IL1B secr inh – inhibitors of inflammasome signaling (IL-1 beta secretion) | activity change, % at 57.5 µM | 360,000 compounds, 4.7% hits | AID 743279 | THP-1 LPS/ATP IL-1B secretion, AlphaLISA, 16 h; active compounds read low; in the data active = activity change below about -50%; inconclusive = mostly about -30% to -49%
#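 Secreted IL-1B measured by AlphaLISA bead assay after 16 h compound exposure of THP-1 cells; compounds (final up to 57.5 uM) added 1 h before LPS (250 ng/mL) and ATP (1.25 mM) stimulation; lower signal means less secretion.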
# DT40 TDP1 CPT – DT40-hTDP1 cell growth loss with CPT. AID 686979. Potency, µM (series often up to 46.2 µM), inactives show at the top dose activity change, negative = growth inhibition, most hits filed as inhibitors. chicken DT40 Tdp1-/-;hTDP1 cells + 20 nM CPT, ATP luminescence, 48 h. 420,000 compounds, 12% hits; note: potency is the fitted concentration of half-maximal effect; nearly all actives have a fitted effect of over 55% in size
#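 Chicken DT40 Tdp1-/- cells complemented with human TDP1, 400 cells/well, exposed to compounds plus 20 nM camptothecin for at least 48 h at 37 C; viability read as ATP content by CellTiter-Glo luminescence.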
# Giardia killer – kills Giardia lamblia; Giardia lamblia trophozoite viability; activity change, % at 7.66 µM, hits read low; 340,000 compounds, 0.15% hits; AID 540267; in the data active = activity change below about -80%; inconclusive = between about -30% and that limit;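 note: parasites exposed to compound for two days anaerobically before the ATP read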
#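 Luminescent ATP signal served as the viability read-out, measured 15-30 min after adding ATP detection reagent to trophozoites that had been incubated with compounds for 48 hrs at 37 deg C anaerobically at 100 cells/well.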
# Active calls of the source: *; ? = inconclusive; nt = no result shown; [ ] = dose if it differs, or a comment. In the library only some 19% were active in any assay of this set; here they are far more common. Unless noted, calls come from the whole dose curve; as a rule, active = well fitted curve in the direction sought with a large enough effect; inconclusive = small, poorly fitted or top-dose-only effect, or another doubt; inactive = no such curve, though single readings can be large; an effect the other way counts as inactive or inconclusive. % is set by controls: 0 for no effect and ±100 for the full control effect.
SMILES,ELG1 repair inh,DT40 TDP1 no CPT,TDP1 inh,IL1B secr inh,DT40 TDP1 CPT,Giardia killer
O=C(COc1ccccc1F)Nc1ccc(S(=O)(=O)NCc2ccco2)cc1,-10%,18µM*,4%,-2,?,0
Cc1cc(C)cc(C(O)c2ncc(-c3ccc(C(F)(F)F)cc3)[nH]2)c1 (stereo not given),nt,16µM*,nt,107,?,nt
O=C(COc1ccccc1C(=O)NCC1CCCO1)Nc1ccc(Cl)cc1Cl (stereo not given),0%,?,-4%,7,15µM*,1
O=C(Nc1nnc(Cc2ccccc2)s1)C1CCN(C(=O)c2ccco2)CC1,1%,-17%,-3%,26,11%,-7
CCN1C(=O)c2ccccc2S(=O)c2ccc(C(=O)NCc3ccc(OC)cc3)cc21 (stereo not given),-17%,?,1%,29,?,9
Cc1cc(Nc2cccc(Cl)c2Cl)n2ncnc2n1,24%,-28%,nt,27,-4%,19
Cc1cc(C)n(-c2ccc(C(=O)Nc3cccnc3Cl)cc2)n1,-10%,?,2%,-23,?,10
CCN1C(=O)C(O)(CC(=O)c2cccc(-n3cccc3)c2)c2ccccc21 (stereo not given),7%,16µM*,5%,?,?,-24
Cc1cc(C)c(C#N)c(SCc2nnc(-c3ccccc3[N+](=O)[O-])o2)n1,?,21µM*,-5%,-2,26µM*,-27
O=C1/C(=C/c2cccnc2)SC(=S)N1c1ccc(F)cc1,10%,-14%,3%,25,?,3
CCCCCC(=O)O[C@@]1(C(C)=O)CCC2C3CCC4=CC(=O)CC[C@@]4(C)C3CC[C@]21C (stereo not given in full),nt,?,-9%[56.1 µM],nt,?,nt
O=C(Cn1cc(C(=O)c2ccco2)c2ccccc21)Nc1ccccc1,-9%,12µM*,1%,-11,10µM*,-4
Cc1cc(C)cc(NC(=O)c2cc(S(=O)(=O)N3CCc4ccccc43)cn2C)c1,nt,-20%,-5%,nt,-10%,nt
Cc1ccccc1OC(C)C(=O)Nc1ccc2c(c1)OCCO2 (stereo not given),?,4%,2%,-7,-13%,15
CC1(C(=O)Nc2ccc(F)c(Cl)c2)Cc2c(-c3ccc(C(N)=O)cc3)ccnc2O1 (stereo not given),nt,18µM*,nt,-79*,21µM*,nt
CC(C)c1onc(-c2c(Cl)cccc2Cl)c1COc1ccc(/C=C/c2cccc(C(=O)O)c2)c(Cl)c1,nt,nt,-13%,nt,nt,nt
c1cncc(-c2nc(NCC3COc4ccccc4O3)c3ccccc3n2)c1 (stereo not given),15µM*,?,8%,-78*,18µM*,-6
Cc1ccc2oc(=O)c3cc(C(=O)NCCCN4CC(C)CC(C)C4)sc3c2c1 (stereo not given),?,?,0%,-83*,?,12
Cc1cccc(NC(=O)CSc2nnc(-c3ccco3)c(-c3ccco3)n2)c1C,-7%,?,?,-87*,-7%,-2
Cc1ccc(Nc2nc(N)nc(CN3CCc4ccccc4C3)n2)cc1,-16%,?,7%,?,18µM*,-5
CN(C)C(=S)Nn1c(-c2ccccc2)nc2ccccc2c1=O,12%,-23%,4%,5,-5%,-10
CN(Cc1ccc(F)cc1)S(=O)(=O)c1ccc2[nH]c(=O)[nH]c2c1,nt,-28%,nt,-5,-7%,nt
O=C(NCc1cccc(Cl)c1)C1CCCN(c2ncnc3c2nc2n3CCCCC2)C1 (stereo not given),?,12µM*,3%,?,-1%,-20
O=C(CSc1nnc(-c2ccccc2)c(-c2ccccc2)n1)Nc1ccccc1Cl,nt,?,8%,nt,?,nt
O=C(Nc1ccccc1N1CCOCC1)c1ccccc1[N+](=O)[O-],7%,-25%,-2%,5,-18%,-4
SMILES,ELG1 repair inh,DT40 TDP1 no CPT,TDP1 inh,IL1B secr inh,DT40 TDP1 CPT,Giardia killer
CCOc1ccc(NC(=O)Cn2ccn3nc(-c4ccc(OC)c(OC)c4)cc3c2=O)cc1,nt,1%,1%,nt,-19%,nt
CCOC(=O)c1ccc(NC(=O)CCc2c(C)nc3c(c(C)nn3C(C)(C)C)c2C)cc1,nt,18µM*,0%,nt,16µM*,nt
O=C(Cc1c[nH]c2ccccc12)NCc1ccc(Cl)cc1,?,?,8%,-8,-11%,-9
CC1(Cc2cc(Cl)ccc2C(F)(F)F)C(=O)Nc2ccc(S(=O)(=O)NC3CCCCC3)cc21 (stereo not given),nt,?,nt,-21,26µM*,nt
S=c1nc(-c2ccccn2)c(-c2ccccn2)n[nH]1,nt,?,nt,8,?,nt
OCCNCCCCOc1ccc(OCc2ccccc2)cc1,?,?,-3%,-81*,?,-3
C=CCC[C@@H](Cc1ccc(F)cc1)C(=O)OC[C@H](C)NC(=O)[C@H](CC=C)CC(=O)N(CCO)Cc1ccccc1,26µM*,?,-1%,?,18µM*,8
COc1ccc(Cc2nnc(NC(=O)c3ccc(F)cc3)s2)cc1OC,-1%,-22%,nt,-1,-12%,8
Cc1ccc(-c2nc3ccc(Br)cn3c2Cc2cccc(F)c2)cc1,nt,?,nt,-25,16µM*,nt
CCCCNC(=O)c1nc(-c2cccnc2)oc1-c1ccc(OC(F)(F)F)cc1,nt,5%,nt,18,26%,nt
O=C(CC1(O)C(=O)N(Cc2cccc3ccccc23)c2ccccc21)c1cccnc1 (stereo not given),-27%,0.82µM*,-4%,30,0.92µM*,-17
CN(C(=O)CSc1nnc(-c2ccccc2F)o1)C1CCCCC1,nt,1%,-1%,nt,-4%,nt
NS(=O)(=O)c1cc2c(cc1C(F)(F)F)NC(Cc1ccccc1)NS2(=O)=O (stereo not given),14%,-14%,6%,0,-19%,0
O=C(c1ccccc1)c1sc(N2CCOCC2)nc1-c1ccccc1,-2%,?,5%,?,?,-10
Cc1cccc(-c2noc(-c3ccccc3OCC(=O)Nc3ccc([N+](=O)[O-])cc3)n2)c1,nt,5%,11%,nt,-1%,nt
COc1ccc(N2CC(O)(c3ccc(C)cc3)[N+]3=C2CCCC3)cc1 (stereo not given),-24%,-6%,2%,0,-9%,-12
COc1ccc(Oc2coc3cc(OC(=O)c4cccs4)ccc3c2=O)cc1,19%,-28%,-2%,11,-21%,-12
COc1ccc(OCC(=O)NCC2(N3CCN(C)CC3)CCCCC2)cc1,nt,-18%,-7%,nt,-2%,nt
O=C(Nc1ccccc1)c1cc(C2CCCCN2S(=O)(=O)Cc2cccc(C(F)(F)F)c2)on1 (stereo not given),nt,?,nt,-28,21µM*,nt
COc1ccc(Br)cc1CNC(=O)c1ccc2nc(C(C)C)oc2c1,nt,-22%,4%,nt,0%,nt

# High-throughput results: PubChem, National Center for Advancing Translational Sciences (NCATS)
